Data taken from paper PMC7862700, “An all-to-all approach to the identification of sequence-specific readers for epigenetic DNA modifications on cytosine”.

What was measured:
Assay in all cases: DAPPL (digital affinity profiling via proximity ligation, sequencing); 10 mM Tris-HCl pH 7.5, 50 mM NaCl, 1 mM DTT, 4% glycerol, room temperature, 30 min; GST-TFs on glutathione beads, 16-mer random dsDNA library, 0.1% formaldehyde crosslink after washing; high values mean tight binding
Conditions in all cases: protein: recombinant; tags: N-terminal GST; dsDNA, one strand shown
FLI1 = molecular target: T1, FLI1 (Homo sapiens, UniProt Q01543 1-452)
T1 sequence: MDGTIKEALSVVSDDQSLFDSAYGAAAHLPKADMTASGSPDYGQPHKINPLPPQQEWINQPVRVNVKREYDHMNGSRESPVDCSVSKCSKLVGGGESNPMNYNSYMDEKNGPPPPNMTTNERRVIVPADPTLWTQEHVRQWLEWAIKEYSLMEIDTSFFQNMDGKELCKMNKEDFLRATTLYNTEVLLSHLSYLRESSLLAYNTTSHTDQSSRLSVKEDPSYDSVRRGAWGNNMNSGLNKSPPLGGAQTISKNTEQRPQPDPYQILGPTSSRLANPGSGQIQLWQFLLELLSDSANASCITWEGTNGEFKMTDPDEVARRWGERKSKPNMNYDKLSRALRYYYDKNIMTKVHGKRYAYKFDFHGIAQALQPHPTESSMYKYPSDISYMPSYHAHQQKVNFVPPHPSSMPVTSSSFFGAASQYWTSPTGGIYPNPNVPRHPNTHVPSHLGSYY
How it was run: (§1)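 Human transcription factors were made in yeast as GST fusions, captured on glutathione beads and barcoded with DNA. With a tag-only sample included, the pool was incubated with 200 nmole of a random double-stranded 16-mer DNA library in Tris/NaCl/DTT/glycerol buffer at room temperature for 30 min, then crosslinked with 0.1% formaldehyde after washing, ligated by proximity, amplified and sequenced. For binding signal, each hexamer's read frequency for a factor is divided by its frequency for the tag-only sample.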

ELK1 = molecular target: T2, ELK1 (Homo sapiens, UniProt P19419 1-428)
T2 sequence: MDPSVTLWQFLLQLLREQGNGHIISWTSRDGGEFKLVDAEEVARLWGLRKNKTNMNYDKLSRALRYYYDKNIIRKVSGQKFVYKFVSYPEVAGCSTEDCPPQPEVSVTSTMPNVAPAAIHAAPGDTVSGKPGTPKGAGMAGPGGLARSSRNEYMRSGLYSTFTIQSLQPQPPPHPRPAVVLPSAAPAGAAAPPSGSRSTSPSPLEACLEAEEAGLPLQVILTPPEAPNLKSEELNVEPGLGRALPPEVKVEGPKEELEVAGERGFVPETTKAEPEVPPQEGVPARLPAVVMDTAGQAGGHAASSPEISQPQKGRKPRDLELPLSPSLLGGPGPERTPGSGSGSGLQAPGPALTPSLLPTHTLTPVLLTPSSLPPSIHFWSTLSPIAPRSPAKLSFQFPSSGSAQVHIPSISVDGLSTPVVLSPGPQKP
How it was run: as §1

GABPA = molecular target: T3, GABPA (Homo sapiens, UniProt Q06546 1-454)
T3 sequence: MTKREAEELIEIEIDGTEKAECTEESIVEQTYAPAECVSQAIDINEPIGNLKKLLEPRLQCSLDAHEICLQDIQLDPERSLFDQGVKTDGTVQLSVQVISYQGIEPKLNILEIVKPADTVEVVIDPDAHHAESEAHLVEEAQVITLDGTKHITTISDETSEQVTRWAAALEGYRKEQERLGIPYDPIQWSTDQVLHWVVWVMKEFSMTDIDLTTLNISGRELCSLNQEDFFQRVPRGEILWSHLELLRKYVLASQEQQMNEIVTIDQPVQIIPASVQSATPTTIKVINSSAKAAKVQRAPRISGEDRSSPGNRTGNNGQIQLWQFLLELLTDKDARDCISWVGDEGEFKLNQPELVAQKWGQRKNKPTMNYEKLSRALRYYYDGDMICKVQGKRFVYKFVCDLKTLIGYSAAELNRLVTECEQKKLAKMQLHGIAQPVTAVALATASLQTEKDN
How it was run: as §1

ELF1 = ELF1 (Homo sapiens, UniProt P32519 1-619)
How it was run: as §1

EHF = molecular target: T4, EHF (Homo sapiens, UniProt Q9NZC4 1-300)
T4 sequence: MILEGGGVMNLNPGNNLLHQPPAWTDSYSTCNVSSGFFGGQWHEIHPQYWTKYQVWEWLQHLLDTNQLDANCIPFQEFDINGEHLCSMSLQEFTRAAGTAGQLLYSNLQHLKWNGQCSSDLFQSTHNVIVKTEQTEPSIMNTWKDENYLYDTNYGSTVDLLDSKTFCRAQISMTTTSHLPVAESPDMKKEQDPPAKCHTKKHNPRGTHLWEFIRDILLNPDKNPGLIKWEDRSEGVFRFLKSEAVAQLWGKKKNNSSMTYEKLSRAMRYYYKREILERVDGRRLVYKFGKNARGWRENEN
How it was run: as §1

SPI1 = SPI1 (Homo sapiens, UniProt P17947 1-270)
How it was run: as §1

SPIB = SPIB (Homo sapiens, UniProt Q01892 1-262)
How it was run: as §1

ELK3 = molecular target: T5, ELK3 (Homo sapiens, UniProt P41970 1-407)
T5 sequence: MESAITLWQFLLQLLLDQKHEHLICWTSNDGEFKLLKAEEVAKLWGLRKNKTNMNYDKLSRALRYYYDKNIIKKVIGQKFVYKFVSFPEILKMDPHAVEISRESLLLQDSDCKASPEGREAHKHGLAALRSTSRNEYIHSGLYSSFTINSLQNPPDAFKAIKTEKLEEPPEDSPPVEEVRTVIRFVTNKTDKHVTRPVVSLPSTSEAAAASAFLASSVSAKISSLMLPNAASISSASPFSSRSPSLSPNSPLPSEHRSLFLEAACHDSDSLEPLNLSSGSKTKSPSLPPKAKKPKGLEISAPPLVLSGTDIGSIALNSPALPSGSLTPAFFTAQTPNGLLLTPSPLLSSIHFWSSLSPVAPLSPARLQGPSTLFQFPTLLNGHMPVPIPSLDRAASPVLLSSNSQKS
How it was run: as §1

FEV = molecular target: T6, FEV (Homo sapiens, UniProt Q99581 1-238)
T6 sequence: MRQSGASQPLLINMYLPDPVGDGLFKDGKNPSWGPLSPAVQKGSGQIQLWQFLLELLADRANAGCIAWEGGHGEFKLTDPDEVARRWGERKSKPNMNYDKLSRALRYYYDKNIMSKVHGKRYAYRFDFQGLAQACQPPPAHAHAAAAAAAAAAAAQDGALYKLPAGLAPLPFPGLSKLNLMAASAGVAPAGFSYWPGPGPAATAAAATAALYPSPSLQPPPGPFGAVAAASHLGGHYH
How it was run: as §1

ETV5 = ETV5 (Homo sapiens, UniProt P41161 1-510)
How it was run: as §1

SPIC = molecular target: T7, SPIC (Homo sapiens, UniProt Q8N5J4 1-248)
T7 sequence: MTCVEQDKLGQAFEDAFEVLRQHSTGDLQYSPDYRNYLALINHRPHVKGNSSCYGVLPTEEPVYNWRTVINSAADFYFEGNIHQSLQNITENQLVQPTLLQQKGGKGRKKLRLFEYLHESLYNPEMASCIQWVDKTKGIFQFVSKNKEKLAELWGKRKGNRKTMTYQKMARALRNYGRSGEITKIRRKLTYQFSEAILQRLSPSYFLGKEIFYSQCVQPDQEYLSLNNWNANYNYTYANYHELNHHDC
How it was run: as §1

ELF4 = ELF4 (Homo sapiens, UniProt Q99607 1-663)
How it was run: as §1

ELK4 = molecular target: T8, ELK4 (Homo sapiens, UniProt P28324-2 1-405)
T8 sequence: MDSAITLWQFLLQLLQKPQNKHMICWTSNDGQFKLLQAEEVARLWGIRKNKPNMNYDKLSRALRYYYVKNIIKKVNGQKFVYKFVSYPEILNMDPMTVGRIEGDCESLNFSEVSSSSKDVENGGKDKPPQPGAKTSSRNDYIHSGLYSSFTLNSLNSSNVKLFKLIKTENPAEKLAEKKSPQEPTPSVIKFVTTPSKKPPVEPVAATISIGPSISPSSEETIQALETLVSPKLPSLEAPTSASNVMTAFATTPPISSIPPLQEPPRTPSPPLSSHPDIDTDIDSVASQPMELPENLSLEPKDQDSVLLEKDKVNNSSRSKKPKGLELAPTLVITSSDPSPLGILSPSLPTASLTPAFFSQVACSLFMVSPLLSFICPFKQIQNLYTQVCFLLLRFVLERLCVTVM
How it was run: as §1

ETV2 = molecular target: T9, ETV2 (Homo sapiens, UniProt O00321 1-342)
T9 sequence: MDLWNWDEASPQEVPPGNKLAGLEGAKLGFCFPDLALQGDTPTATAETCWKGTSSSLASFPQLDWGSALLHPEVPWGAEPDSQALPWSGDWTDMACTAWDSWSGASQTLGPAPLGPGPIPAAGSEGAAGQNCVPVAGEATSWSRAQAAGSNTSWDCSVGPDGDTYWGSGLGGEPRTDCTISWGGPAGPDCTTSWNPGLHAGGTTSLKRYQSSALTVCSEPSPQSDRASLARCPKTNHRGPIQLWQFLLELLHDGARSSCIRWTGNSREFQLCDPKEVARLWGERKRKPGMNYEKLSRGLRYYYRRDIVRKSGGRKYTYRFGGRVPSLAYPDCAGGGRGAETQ
How it was run: as §1

ELF3 = molecular target: T10, ELF3 (Homo sapiens, UniProt P78545 1-371)
T10 sequence: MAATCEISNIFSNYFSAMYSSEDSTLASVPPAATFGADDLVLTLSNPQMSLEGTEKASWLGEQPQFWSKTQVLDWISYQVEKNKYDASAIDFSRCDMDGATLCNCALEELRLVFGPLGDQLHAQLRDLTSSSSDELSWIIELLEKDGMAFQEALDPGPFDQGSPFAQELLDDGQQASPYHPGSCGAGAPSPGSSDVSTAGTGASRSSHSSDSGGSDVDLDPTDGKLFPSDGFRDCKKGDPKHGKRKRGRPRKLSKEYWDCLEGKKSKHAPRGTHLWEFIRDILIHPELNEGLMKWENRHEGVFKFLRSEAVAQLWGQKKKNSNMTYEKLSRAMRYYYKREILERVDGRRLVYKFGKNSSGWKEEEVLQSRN
How it was run: as §1

CRX = CRX (Homo sapiens, UniProt O43186 1-299)
How it was run: as §1

ETV1 = ETV1 (Homo sapiens, UniProt P50549 1-477)
How it was run: as §1

ERG = molecular target: T11, ERG (Homo sapiens, UniProt P11308 1-479)
T11 sequence: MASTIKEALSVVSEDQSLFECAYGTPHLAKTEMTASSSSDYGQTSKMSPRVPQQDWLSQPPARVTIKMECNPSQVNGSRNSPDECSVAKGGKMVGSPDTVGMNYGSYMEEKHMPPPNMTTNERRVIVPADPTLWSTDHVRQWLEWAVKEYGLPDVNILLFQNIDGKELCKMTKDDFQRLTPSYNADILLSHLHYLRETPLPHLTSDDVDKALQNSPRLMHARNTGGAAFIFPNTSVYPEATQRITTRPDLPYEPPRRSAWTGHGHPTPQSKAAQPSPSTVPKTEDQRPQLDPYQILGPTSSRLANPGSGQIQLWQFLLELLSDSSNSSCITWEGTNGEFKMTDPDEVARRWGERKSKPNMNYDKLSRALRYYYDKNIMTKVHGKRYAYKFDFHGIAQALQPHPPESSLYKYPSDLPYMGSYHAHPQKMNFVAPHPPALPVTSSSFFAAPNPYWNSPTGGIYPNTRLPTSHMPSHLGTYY
How it was run: as §1

SPIB, sequence (Q01892 whole entry): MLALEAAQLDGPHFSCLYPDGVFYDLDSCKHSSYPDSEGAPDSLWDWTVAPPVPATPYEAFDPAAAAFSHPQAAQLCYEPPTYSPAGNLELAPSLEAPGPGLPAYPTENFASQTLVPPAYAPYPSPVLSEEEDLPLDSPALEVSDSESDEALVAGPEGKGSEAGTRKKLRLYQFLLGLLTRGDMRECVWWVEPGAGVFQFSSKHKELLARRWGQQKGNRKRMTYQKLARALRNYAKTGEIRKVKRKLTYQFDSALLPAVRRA
ETV5, sequence (P41161 whole entry): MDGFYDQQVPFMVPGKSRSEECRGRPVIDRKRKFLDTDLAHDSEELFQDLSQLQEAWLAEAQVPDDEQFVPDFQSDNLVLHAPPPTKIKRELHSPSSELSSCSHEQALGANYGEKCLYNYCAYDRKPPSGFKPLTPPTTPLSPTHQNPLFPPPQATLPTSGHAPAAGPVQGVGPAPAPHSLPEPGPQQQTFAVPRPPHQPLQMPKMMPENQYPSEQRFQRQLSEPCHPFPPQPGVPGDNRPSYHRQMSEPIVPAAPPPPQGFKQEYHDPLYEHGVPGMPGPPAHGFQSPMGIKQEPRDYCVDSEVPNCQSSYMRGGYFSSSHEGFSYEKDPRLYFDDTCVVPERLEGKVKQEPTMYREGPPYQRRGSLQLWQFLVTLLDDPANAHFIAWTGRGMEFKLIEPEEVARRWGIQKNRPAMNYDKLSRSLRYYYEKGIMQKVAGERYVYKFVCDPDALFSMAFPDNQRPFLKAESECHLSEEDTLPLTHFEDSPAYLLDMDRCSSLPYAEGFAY
ETV1, sequence (P50549 whole entry): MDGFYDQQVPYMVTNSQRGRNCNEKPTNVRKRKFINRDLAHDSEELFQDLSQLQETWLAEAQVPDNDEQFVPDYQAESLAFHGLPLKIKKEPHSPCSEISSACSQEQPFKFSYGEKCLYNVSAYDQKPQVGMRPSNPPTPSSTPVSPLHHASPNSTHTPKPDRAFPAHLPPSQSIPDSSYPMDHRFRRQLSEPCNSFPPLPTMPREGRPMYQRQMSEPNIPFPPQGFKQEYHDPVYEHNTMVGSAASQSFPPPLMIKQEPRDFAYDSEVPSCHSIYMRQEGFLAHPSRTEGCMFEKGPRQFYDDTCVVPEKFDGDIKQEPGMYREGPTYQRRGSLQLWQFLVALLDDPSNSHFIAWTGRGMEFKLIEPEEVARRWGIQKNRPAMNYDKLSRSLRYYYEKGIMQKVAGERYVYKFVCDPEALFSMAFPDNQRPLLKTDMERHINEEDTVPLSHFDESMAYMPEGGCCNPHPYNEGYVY
ELF4, sequence (Q99607 whole entry): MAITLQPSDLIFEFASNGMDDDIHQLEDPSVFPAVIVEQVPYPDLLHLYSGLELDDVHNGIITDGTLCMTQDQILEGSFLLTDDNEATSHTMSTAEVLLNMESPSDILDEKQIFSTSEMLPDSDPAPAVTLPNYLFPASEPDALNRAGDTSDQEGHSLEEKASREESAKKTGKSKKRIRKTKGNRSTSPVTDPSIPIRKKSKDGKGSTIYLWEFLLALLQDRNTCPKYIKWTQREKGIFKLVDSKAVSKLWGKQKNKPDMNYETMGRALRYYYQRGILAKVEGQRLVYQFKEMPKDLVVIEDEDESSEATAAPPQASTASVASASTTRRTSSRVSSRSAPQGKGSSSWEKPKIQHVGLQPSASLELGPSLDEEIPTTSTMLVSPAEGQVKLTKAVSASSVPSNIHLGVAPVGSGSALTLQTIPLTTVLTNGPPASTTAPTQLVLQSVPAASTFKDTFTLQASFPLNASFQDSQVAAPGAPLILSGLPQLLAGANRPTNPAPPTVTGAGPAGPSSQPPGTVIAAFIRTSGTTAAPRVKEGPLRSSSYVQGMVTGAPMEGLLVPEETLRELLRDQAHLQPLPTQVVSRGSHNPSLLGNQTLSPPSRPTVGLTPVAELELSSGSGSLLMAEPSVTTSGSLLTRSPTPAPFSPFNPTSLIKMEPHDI
CRX, sequence (O43186 whole entry): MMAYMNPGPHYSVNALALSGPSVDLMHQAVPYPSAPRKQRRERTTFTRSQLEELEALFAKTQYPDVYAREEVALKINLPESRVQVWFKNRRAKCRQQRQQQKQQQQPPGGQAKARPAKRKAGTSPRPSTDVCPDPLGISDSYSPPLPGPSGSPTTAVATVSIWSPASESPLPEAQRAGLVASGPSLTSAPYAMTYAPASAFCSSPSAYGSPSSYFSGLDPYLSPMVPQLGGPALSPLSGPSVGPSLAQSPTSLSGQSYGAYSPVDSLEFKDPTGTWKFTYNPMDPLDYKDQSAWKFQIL
ELF1, sequence (P32519 whole entry): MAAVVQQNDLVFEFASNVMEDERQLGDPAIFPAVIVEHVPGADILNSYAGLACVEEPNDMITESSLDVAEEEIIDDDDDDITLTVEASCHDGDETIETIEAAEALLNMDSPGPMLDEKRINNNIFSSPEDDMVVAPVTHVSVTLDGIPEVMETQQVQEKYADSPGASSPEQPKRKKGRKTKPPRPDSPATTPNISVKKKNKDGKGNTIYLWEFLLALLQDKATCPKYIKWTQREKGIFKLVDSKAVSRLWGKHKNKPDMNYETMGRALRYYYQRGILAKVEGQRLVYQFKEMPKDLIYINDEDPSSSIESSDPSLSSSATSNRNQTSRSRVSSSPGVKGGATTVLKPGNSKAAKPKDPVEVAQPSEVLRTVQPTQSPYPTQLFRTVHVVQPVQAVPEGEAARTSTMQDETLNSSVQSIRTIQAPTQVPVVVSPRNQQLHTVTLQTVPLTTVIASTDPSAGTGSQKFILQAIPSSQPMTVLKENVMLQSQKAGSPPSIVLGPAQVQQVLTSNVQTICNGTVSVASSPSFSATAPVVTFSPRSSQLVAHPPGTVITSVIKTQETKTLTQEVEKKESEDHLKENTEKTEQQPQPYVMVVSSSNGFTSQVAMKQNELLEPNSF

Row | Sequence | binding signal (FLI1) | binding signal (ELK1) | binding signal (GABPA) | binding signal (ELF1) | binding signal (EHF) | binding signal (SPI1) | binding signal (SPIB) | binding signal (ELK3) | binding signal (FEV) | binding signal (ETV5) | binding signal (SPIC) | binding signal (ELF4) | binding signal (ELK4) | binding signal (ETV2) | binding signal (ELF3) | binding signal (CRX) | binding signal (ETV1) | binding signal (ERG)
1 | TCAGCA | 1.08 fold enrichment (6-mer frequency, TF over GST control) | 1.02 fold enrichment (6-mer frequency, TF over GST control) | 1.06 fold enrichment (6-mer frequency, TF over GST control) | 1.04 fold enrichment (6-mer frequency, TF over GST control) | 1.09 fold enrichment (6-mer frequency, TF over GST control) | 1.02 fold enrichment (6-mer frequency, TF over GST control) | 1.01 fold enrichment (6-mer frequency, TF over GST control) | 1.07 fold enrichment (6-mer frequency, TF over GST control) | 1.02 fold enrichment (6-mer frequency, TF over GST control) | 1.05 fold enrichment (6-mer frequency, TF over GST control) | 1.1 fold enrichment (6-mer frequency, TF over GST control) | 1.1 fold enrichment (6-mer frequency, TF over GST control) | 1 fold enrichment (6-mer frequency, TF over GST control) | 1.04 fold enrichment (6-mer frequency, TF over GST control) | 1.08 fold enrichment (6-mer frequency, TF over GST control) | 1.01 fold enrichment (6-mer frequency, TF over GST control) | 1.11 fold enrichment (6-mer frequency, TF over GST control) | 
2 | GTAATG | 1.07 fold enrichment (6-mer frequency, TF over GST control) | 1.07 fold enrichment (6-mer frequency, TF over GST control) | 1.16 fold enrichment (6-mer frequency, TF over GST control) | 1.11 fold enrichment (6-mer frequency, TF over GST control) | 1.12 fold enrichment (6-mer frequency, TF over GST control) |  | 1.06 fold enrichment (6-mer frequency, TF over GST control) | 1.03 fold enrichment (6-mer frequency, TF over GST control) | 1.03 fold enrichment (6-mer frequency, TF over GST control) | 1.09 fold enrichment (6-mer frequency, TF over GST control) | 1.02 fold enrichment (6-mer frequency, TF over GST control) | 1.08 fold enrichment (6-mer frequency, TF over GST control) | 1.09 fold enrichment (6-mer frequency, TF over GST control) | 1.04 fold enrichment (6-mer frequency, TF over GST control) | 1.14 fold enrichment (6-mer frequency, TF over GST control) | 1 fold enrichment (6-mer frequency, TF over GST control) | 1.22 fold enrichment (6-mer frequency, TF over GST control) | 1.05 fold enrichment (6-mer frequency, TF over GST control)
